Only some compounds are listed: those with a hit (about 10% of all), similar ones and a draw of the others.
Six1-Eya2 inh: Six1/Eya2 interaction inhibition | Q15475+O00167 | AlphaScreen GST-Six1/His-Eya2 binding, biochemical; hits give low values | activity change, % (concentration not given with the values) | 360,000 compounds, 0.56% hits | AID 651725; in the data active = activity change below about -65%; inconclusive = mostly about -30% to -63%; note: % is set by controls: 0 for no effect and ±100 for the full control effect
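Homogeneous AlphaScreen proximity assay pairing GST-Six1 with His-tagged Eya2 (added as 5X mix: 250 nM and 500 nM) in 50 mM Tris pH 8.0, 300 mM NaCl, 1 mM TCEP. Glutathione donor and nickel acceptor beads; 1 h, 37 °C, dark.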
JMJD2A Tudor: JMJD2A Tudor domain (human) inhibition; AlphaScreen JMJD2A-Tudor / H3K4me3 peptide binding; Potency, µM (doses to about 114 µM), inactives show top-dose activity change, negative = inhibition, usual class: inhibitors; 390,000 compounds, 4.4% hits; note: potency is the fitted concentration of half-maximal effect; % is set by controls: 0 for no effect and ±100 for the full control effect; nearly all actives have a fitted effect of over 50% in size
BAZ2B inh: BAZ2B (human) inhibition; AlphaScreen BAZ2B-H3K14Ac peptide displacement; Potency, µM (top dose mostly 114 µM), without a hit: top-dose activity change, negative = inhibition, hits mostly inhibitors; 360,000 compounds, 4.4% hits; note: potency is the fitted concentration of half-maximal effect; % is set by controls: 0 for no effect and ±100 for the full control effect; nearly all actives have a fitted effect of over 60% in size
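AlphaScreen displacement: compounds (up to 110uM) incubated 30 min at room temperature with a preformed 50 nM BAZ2B/50 nM biotinylated H3K14Ac peptide complex in PBS pH 7.4 with Tween-20. Donor and acceptor beads at 10 ug/mL final added, 20 min light-protected before reading.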
HP1b binding inh: HP1-beta chromodomain-methylated histone interaction inhibition; AID 540317; AlphaScreen HP1-beta / biotin-H3K9me3 peptide binding; P83916; Potency, µM (highest dose often 114 µM), without a hit: at the highest dose activity change, negative = inhibition, most hits filed as inhibitors; 390,000 compounds, 0.56% hits; note: potency is the fitted concentration of half-maximal effect; nearly all actives have a fitted effect of over 70% in size
Target sequence (P83916 whole entry, looked up): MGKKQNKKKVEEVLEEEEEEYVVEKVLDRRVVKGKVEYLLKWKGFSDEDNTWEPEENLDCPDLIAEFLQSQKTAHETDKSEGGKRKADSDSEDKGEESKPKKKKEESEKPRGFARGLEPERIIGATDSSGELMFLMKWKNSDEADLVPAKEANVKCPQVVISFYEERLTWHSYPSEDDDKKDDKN
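Compound inhibition of the preformed complex between 50 nM HP1-beta and 50 nM biotinylated H3K9me3 peptide was read by AlphaScreen. Buffer was PBS pH 7.4 with 0.01% Tween-20. Incubations ran 30 min at room temperature, with 10 ug/mL donor/acceptor beads.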
G9a inh: blocks human histone lysine methyltransferase G9a; AID 504332; 350,000 compounds, 8.8% hits; G9a H3K9 monomethylation, AlphaScreen, 2 h; Q96KQ7; Potency, µM (top dose mostly 102 µM), inactives show top-dose activity, negative = inhibition, actives largely listed as inhibitors; note: potency is the fitted concentration of half-maximal effect; % is set by controls: 0 for no effect and ±100 for the full control effect; nearly all actives have a fitted effect of over 75% in size
Target sequence (Q96KQ7 913-1193 limits assumed): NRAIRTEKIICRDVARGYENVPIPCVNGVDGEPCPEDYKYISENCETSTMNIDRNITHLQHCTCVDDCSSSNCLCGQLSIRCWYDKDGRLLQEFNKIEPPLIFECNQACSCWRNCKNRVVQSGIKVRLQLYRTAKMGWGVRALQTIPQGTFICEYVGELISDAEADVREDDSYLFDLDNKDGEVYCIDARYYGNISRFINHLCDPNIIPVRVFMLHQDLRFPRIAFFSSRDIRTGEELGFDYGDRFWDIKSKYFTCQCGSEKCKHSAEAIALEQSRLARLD
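Enzyme 20 nM + cpd, 15 min RT; add b-H3K9 pep 500 nM / SAM 20 uM; 2 h RT; anti-H3K9me1 Ab 0.5 ug/mL + SA donor / anti-rabbit acceptor beads 20 ug/mL each, 10 min; AlphaScreen read.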
CtBP-E1A blk: inhibitors of CtBP/E1A interaction; AlphaScreen GST-E1A/His-CtBP binding, 1536-well; hits give low values; 340,000 compounds, 0.49% hits; activity change, % (test concentration not listed); in the data active = activity change below about -65%; inconclusive = mostly about -30% to -63%; note: % is set by controls: 0 for no effect and ±100 for the full control effect
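In 5 uL wells, 23 nL compound meets equimolar GST-E1A and His-CtBP (5X stock 125 nM each) for 2 h, 37 °C. Beads (5X, 50 ug/mL) then 1 h, 37 °C, dark.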
* hit, by the source's call; ? = inconclusive; . = no result shown; ! = not active in a repeat; [ ] = remark or other dose. Unless noted, calls come from the whole dose curve; as a rule, active = well fitted inhibition curve with a large enough effect; inconclusive = small, poorly fitted or top-dose-only effect; inactive = no such curve, though single readings can be large or run the other way.

SMILES	Six1-Eya2 inh	JMJD2A Tudor	BAZ2B inh	HP1b binding inh	G9a inh	CtBP-E1A blk
COC(=O)c1ccc(CO/N=C/c2ccccc2OC)cc1	50	162%	144%	175%	191%	.
COc1ccc(CNC(=O)CCc2cn(Cc3cc(C)ccc3C)c3ccccc23)cc1OC	.	-20%	?	23%	-37%[59 µM]	.
C/C(=N\Nc1ccc([N+](=O)[O-])cc1)c1ccc(-n2nncc2C)cc1	8	4%	-8%	26%	-21%[59 µM]	11
CNC(=S)N=Nc1c(O)[nH]c2ccccc12	-70*	-18%	-2%	8%	1%[59 µM]	-69*
Cc1nn(-c2ccccc2)c(C)c1NC(=O)COC(=O)CCCOc1ccccc1	1	-20%	9%	6%	-2%	0
COc1ccc(/C=C(/NC(=O)c2ccc(Br)o2)C(=O)Nc2cccc(C(=O)O)c2)cc1	19	.	.	.	.	-2
CN(C)c1ccc(C=Nc2ccc(N(C)C)cc2)cc1	?	56µM*	20µM*	50µM*	?	?
O=C(Nc1nccs1)c1nc[nH]c1C(=O)N1CCN(c2ccccc2)CC1	-78*	32µM*	.	74%	.	-71*
COC(=O)Cc1ccc(OC2(C)CCN(Cc3ccccc3)C2)cc1 (stereo not given)	0	.	.	.	.	-2
CCOC(=O)CSc1nc(-c2ccc(OC)cc2)ns1	23	27%[57.1 µM]	51%	19%	5µM*	13
O=C(/C(=C(\[O-])c1ccccc1)[n+]1ccc2ccccc2c1)c1ccc(Cl)cc1	-17	-10%	0%	31%	20µM*	-3
COc1cc(NC(=O)Cn2c(SCc3ccc(F)cc3)nc3cccnc32)cc(OC)c1	.	2%	4%	24%	7%[59 µM]	.
O=C(O)C(=O)/C(=C\c1ccccc1)c1ccc2ccccc2n1	-2	?	1%	35%	79µM*	0
S=c1nc(C2COc3ccccc3O2)[nH][nH]1 (stereo not given)	3	1.8µM*	?	8%	3.5µM*	9
CCn1cc(C(=O)N2CCN(c3ccccc3)CC2)c(=O)c2cc(S(=O)(=O)N(C)C)ccc21	.	-7%	.	40%	15%[59 µM]	.
Nc1nc(=S)n(-c2ccccc2)[nH]1	4	3.5µM*	?	?	10µM*	16
O=c1c2cccnc2n(Cc2cccc(F)c2)c(=O)n1Cc1ccc(F)cc1	.	53%	22%	73%	58%[59 µM]	.
CC1Sc2ccc(C(=O)NCc3ccccn3)cc2NC1=O (stereo not given)	-4	?	-16%	?	?	-15
CC(=O)c1ccc(N2CCN(CC(O)COC(c3ccccc3)c3ccccc3)CC2)cc1 (stereo not given)	-27	10µM*	18µM*	22µM*	20µM*	-8
COc1ccccc1CCC(=O)N1CCN(C(=O)c2ccccc2)CC1	3	-1%	4%	21%	24%	-10
O=C(Nc1ccc(S(=O)(=O)NC2=NCCCCC2)cc1)C1COc2ccccc2O1 (stereo not given)	6	-19%	-14%	22%	-23%[12.7 µM]	.
Cc1cccc(C)c1OCC(O)CN1CCN(c2ccccc2)CC1 (stereo not given)	-10	-19%	?	32%	71µM*	-5
Cc1cc(-c2ccccc2)c2c(=O)n(-c3ccccc3)[nH]c2n1	-19	-34%	?	5%	11µM*	-24
NNc1ccccc1C(F)(F)F	1	32µM*	50µM*	?	2.8µM*	4
Oc1c(N=NC(=S)Nc2ccccc2F)c2ccccc2n1Cc1ccccc1	-20	?	?	?	18µM*	-19
SMILES	Six1-Eya2 inh	JMJD2A Tudor	BAZ2B inh	HP1b binding inh	G9a inh	CtBP-E1A blk
COc1ccc(Cl)cc1NC(=O)CN(C)S(=O)(=O)c1ccc(Br)s1	.	4%	1%	38%	-35%[59 µM]	.
CCCCN(C(=O)c1cc(Cl)nc2ccccc12)c1c(N)n(CCC)c(=O)[nH]c1=O	7	.	.	.	.	-23
COc1ccccc1Nc1ccc(N)cc1	-29	50µM*	28µM*	?	13µM*	?
CC1=C(C(=O)OCc2ccccc2)C(c2ccccc2)NC(=O)N1CCCCCC(=O)O (stereo not given)	-1	-26%	-10%	44%	79µM*	2
C=CCC1CCC/C(=N\NS(=O)(=O)c2ccc(C)cc2)C1 (stereo not given)	-13	-6%	-4%	37%	25µM*	0
CCCCCCC/C=N/Nc1nnc(Cc2ccccc2)c(=O)[nH]1	-23	?	?	7%	31%	-27
COc1ccc(NC(=O)Cn2nnnc2-c2ccccc2F)c(C)c1	.	-7%	-8%	26%	-6%[59 µM]	.
C[C@H](CCC(=O)O)[C@H]1CC[C@H]2[C@H]3C(C[C@H](O)[C@]12C)[C@@]1(C)CC[C@@H](O)C[C@H]1C[C@H]3O (stereo not given in full)	.	.	.	.	22%[59 µM]	.
CCCCn1c(-c2ccc(S(=O)(=O)N3CCOCC3)cc2)csc1=Nc1ccccc1	.	?	?	?	5.6µM*	.
CCCOc1ccc(/C=c2\sc3nc(-c4ccco4)nn3c2=O)cc1OCC	-14	?	-15%	-14%	?	-3
O=C(CCNS(=O)(=O)c1ccc(Br)cc1)NC1CCCCC1	3	1%	11%	38%	?	0
COc1ccc(CNC(=O)c2cnc(C)cn2)cc1	-2	-30%	50µM*	17%	-2%[59 µM]	4
COC(=O)CSc1nc2ncccc2[nH]1	0	-15%	2%	22%	?	6
Cn1cc(C(F)(F)F)nc1-c1ccc(OCC(O)CNCCOc2ccc(O)c(C(N)=O)c2)cc1 (stereo not given)	-1	-18%	-8%	14%	25µM*!	-10
COc1ccc(Cn2c(O)c(C=Nc3ccccc3C(=O)O)c3ccccc3c2=O)cc1	-15	-34%	79µM*	-11%	.	9
CCN(CC)C(C)CN1c2ccccc2Sc2ccccc21 (stereo not given)	.	.	.	.	5µM*!	.

Source: PubChem
